Experimental data as given in the OligoGym collection.
Also: reference of the scale not given here.

What follows are sequences tested against ESR2 (assay: pooled miR-30 sensor sort-seq; sequence = guide strand). Settings: shRNA.
TATCGATTGTACACTGATTTGT showed a sensor-assay potency score (higher = more potent) of -0.431.
TCCAAGTTAGTGACATTGCTGG showed a sensor-assay potency score (higher = more potent) of 0.101.
Sequence ATCATTAACACCTCCATCCAAC has a sensor-assay potency score (higher = more potent) of -1.05.
Sequence TTATGTCCTTGAATGCTTCTTT has a sensor-assay potency score (higher = more potent) of 0.411.
TTCCAAGTTAGTGACATTGCTG showed a sensor-assay potency score (higher = more potent) of -0.291.
Sequence TTACAGGTAAGGTGTGTTCTAG has a sensor-assay potency score (higher = more potent) of -0.694.
With TAGCTGGACAAATATAATCATT the sensor-assay potency score (higher = more potent) was -1.44.
With TTTTTATCGATTGTACACTGAT the sensor-assay potency score (higher = more potent) was -0.36.
TACCCACATCTCTCTCTCCGGG showed a sensor-assay potency score (higher = more potent) of -0.444.
With TTCCTTTTCAGTGTCTCTCTGT the sensor-assay potency score (higher = more potent) was 0.263.
Work on TTACATCCTTCACACGACCAGA yielded a sensor-assay potency score (higher = more potent) of -0.608.
In the case of TTGTACACTGATTTGTAGCTGG, the sensor-assay potency score (higher = more potent) is reported as 0.245.
Work on TTTTCTGCCCTCGCATGCCTGA yielded a sensor-assay potency score (higher = more potent) of -0.946.
In the case of TTATCGATTGTACACTGATTTG, the sensor-assay potency score (higher = more potent) is reported as -1.64.
In the case of TTGTCGGCCAACTTGGTCAGGG, the sensor-assay potency score (higher = more potent) is reported as -0.443.
TTTTATCGATTGTACACTGATT gave a sensor-assay potency score (higher = more potent) of -1.06.
